Measurements from PubChem BioAssay.
Unmarked numbers belong to inactive results. The source made the active and inactive calls.

Assay: viability profiling in MM1S myeloma cells – cell-based, resazurin fluorescence, basal, 24 h, PK04 Diversity Set, profiling panel (AID 1174);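 note: MM1S multiple myeloma cell line; test concentration not given here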
Settings: higher = more signal, called active from +8 up or from −8 down

| Compound | z-score |
| --- | --- |
| CC(CCN1CCCCc2nc(C)c(C)cc21)=NOC[C@@H](C)[C@H](OCc1ccccc1)C(C)C | -0.13 |
| COC(=O)CC=C[C@@H](C)[C@@H](C=NO[C@@H]1O[C@H](COC(C)=O)[C@@H](OC(C)=O)[C@H](OC(C)=O)[C@H]1OC(C)=O)OC | -0.205 |
| CO[C@@H]1COC(=O)[C@H](CCSC)NC(=O)CC=C[C@@H](C)COC(=O)CCC[C@H]1C | -0.11 |
| CCCNC(=O)OC[C@H]1O[C@H](CCON=C(C)CCC(=O)OC[C@H]2O[C@H](c3ccccc3)C=C[C@@H]2Oc2ccc(OC)cc2)C=C[C@@H]1Oc1ccc(OC)cc1 | 0.205 |
| CCN1C(=O)[C@@H]2[C@H]3C(=CC[C@@H]2C1=O)C1(OCCCO1)[C@H]1O[C@H]1[C@H]3O | -8.78 (active) |
| O=C1[C@H]2[C@H]3[C@H](O)[C@H](O)CC(=NOC[C@@H](O)COCc4ccco4)[C@H]3CC[C@H]2C(=O)N1Cc1ccccc1 | 0.737 |
| CO[C@H]1COC(=O)[C@@H](C)COC(=O)[C@H](C)NC(=O)CC=C[C@H]1C | 0.433 |
| C[C@H]1COC(=O)[C@@H]2CCCN2C(=O)[C@@H](C)COC(=O)[C@H](Cc2ccccc2)NC1=O | -0.208 |
| COC(=O)CC=C[C@@H](C)[C@H](OCc1cccc(-c2ccccc2)c1)C1CCCCC1 | 0.45 |
| C=CC[C@@H]1C=C[C@H](ON=C(C)CCC(=O)OC[C@H]2O[C@H](C#Cc3ccccc3)C=C[C@@H]2Oc2ccc(C)cc2)[C@@H](CO)O1 | 0.212 |
| CON=C[C@@H](NS(=O)(=O)c1ccc(C)cc1)[C@H](C)C=CCC(=O)OC | -0.548 |
| CO[C@@H]1COC(=O)CC=C[C@H](C)[C@H](OC)COC(=O)[C@H](C)NC(=O)CC=C[C@H]1C | 0.978 |
| CC(CCC(=O)OC[C@H]1O[C@H](C#Cc2ccccc2)C=C[C@@H]1Oc1ccc(C)cc1)=NO[C@H](C)c1cn([C@H](CO)Cc2ccccc2)nn1 | -0.0044 |
| CCOC(=O)[C@H](Cc1ccccc1)NC(=O)CCC1CC(OC(=O)NCc2cccc3ccccc23)CC2(CCCC(COC(=O)NCC(c3ccccc3)c3ccccc3)O2)O1 (stereo partly specified) | 0.923 |
| CC(C)=CCCC(C)=CCON=C1C[C@@H](O)[C@@H](O)[C@@H]2[C@@H]3C(=O)N(C[C@@H]4CCCO4)C(=O)[C@@H]3CC[C@H]12 | -0.58 |
| COC(=O)[C@H]1O[C@@H](c2c(OC)c(OC)c(C)c(OC)c2OC)[C@H](C)[C@@H](O)[C@H]1C | -1.76 |
| COc1ccc(O[C@H]2C=C[C@@H](c3ccccc3)O[C@@H]2COC(=O)CCC(C)=NOC[C@@H](O)[C@H]2O[C@@H]3OC(C)(C)O[C@@H]3[C@H]2O)cc1 | 0.0383 |
| CCOC(=O)[C@H](CC(C)C)NC(=O)CCC1CC(OC(=O)NCCc2ccc(F)cc2)CC2(CCCC(COC(=O)NCC3CCCCC3)O2)O1 (stereo partly specified) | 0.0789 |

| Compound | z-score |
| --- | --- |
| CC(C)=CCCC(C)=CCON=C1C[C@@H](O)[C@@H](O)[C@@H]2[C@@H]3C(=O)N(C4CCCCC4)C(=O)[C@@H]3CC[C@@H]12 | -0.454 |
| COC(=O)CC=C[C@@H](C)[C@@H](C=NOC[C@H]1O[C@H](c2ccccc2)C=C[C@@H]1Oc1ccc(OC)cc1)NS(=O)(=O)c1ccc(C)cc1 | -0.0907 |
| CCc1cc2c(nc1CC)CCN(CCC(C)=NO[C@H](C)c1cn([C@@H]3COC[C@H]3O)nn1)C2 | -1.4 |
| CCOC(=O)NN=C1C[C@@H](O)[C@@H](O)[C@@H]2[C@@H]3C(=O)N(Cc4ccc5c(c4)OCO5)C(=O)[C@@H]3CC[C@H]12 | -0.343 |
| CO[C@H]1COC(=O)CC=C[C@H](C)[C@@H](OC)COC(=O)[C@@H](C)NC(=O)CC=C[C@@H]1C | 1.01 |
| CO[C@@H]1COC(=O)CC=C[C@@H](C)[C@@H]2C=C[C@H](O)[C@@H](COC(=O)CC=C[C@H]1C)O2 | 0.992 |
| CCOC(=O)[C@H](CC(C)C)NC(=O)CCC1CC(OC(=O)NCCc2ccc(F)cc2)CC2(CCCC(COC(=O)NCCc3ccccc3OC)O2)O1 (stereo partly specified) | 0.311 |
| CCCNC(=O)OC[C@H]1O[C@H](CCON=C(C)CCN2CCCc3nc(C)c(C)cc32)C=C[C@@H]1Oc1ccc(OC)cc1 | -0.291 |
| CCC(=O)[C@@]1(O)C(=O)N2C(=C3C(=O)OCC[C@@H]31)N(Cc1ccccc1)C(C)=C(C(=O)OC)[C@H]2c1ccccc1 | 0.327 |
| CC(C)(C)N1C(=O)[C@H]2[C@H]3[C@H](O)C=CC(=O)[C@@H]3CC[C@H]2C1=O | 0.469 |
| CC(CCN1CCCc2nc(C)c(C)cc21)=NO[C@@H](C)c1cc(-c2c(C)cc(C)cc2C)no1 | -0.012 |
| C[C@H](ON=C1[C@H]2CCn3c(=O)n(-c4ccccc4)c(=O)n3[C@H]2[C@H](O)[C@@H]2O[C@H]12)c1cn([C@H](CO)Cc2ccccc2)nn1 | -0.489 |
| CCN1C(=O)[C@H]2[C@H]3[C@H](O)[C@H](O)CC(=O)[C@H]3CC[C@H]2C1=O | -0.242 |
| C#CCCCON=C1C[C@@H](O)[C@@H](O)[C@@H]2[C@@H]3C(=O)N(c4ccc(F)cc4F)C(=O)[C@@H]3CC[C@H]12 | 0.475 |
| O=C(NN=C1C[C@@H](O)[C@@H](O)[C@@H]2[C@@H]3C(=O)N(C4CCCCC4)C(=O)[C@@H]3CC[C@@H]12)OCc1ccccc1 | -0.0864 |
| CC(CCN1CCCCc2nc(C)c(C)cc21)=NOC[C@@H](O)COCc1ccco1 | -0.399 |
| C=CC1=C[C@H](O)[C@@H]2O[C@@H]2C12OCCCO2 | -0.458 |
| CON=C1[C@H]2CCn3c(=O)n(-c4ccccc4)c(=O)n3[C@H]2[C@H](O)[C@@H]2O[C@H]12 | 0.333 |
